This note sets out measurements from PubChem BioAssay AID1490 (National Center for Advancing Translational Sciences (NCATS), 2009).

The campaign covered roughly 310,000 compounds. About 11,000 (3.5%) were called active. Not shown: some 4% with an inconclusive outcome. For the sample, actives were picked, then their nearest neighbours and some compounds at random. Values without a mark were called inactive. Calls follow the shape of the dose curve; as a rule, active = well fitted inhibition curve with a large enough effect; inconclusive = small, poorly fitted or top-dose-only effect, or another doubt; inactive = no such curve, though single readings can be large or run the other way.
Potency is read from the fitted curve at half-maximal effect.

This assay addresses 4'-phosphopantetheinyl transferase ffp (Bacillus subtilis) (UniProt Q9F4F7). The experiment in a line: qHTS Assay for Inhibitors of Bacillus subtilis Sfp phosphopantetheinyl transferase (PPTase).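 Also: the enzyme is Sfp with the accession as filed and its product quenches rhodamine fluorescence.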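 As to largest response in the series, negative = inhibition: 0% = enzyme reaction without inhibitor and -100% = no enzyme wells.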 The note with it: Biochemical Sfp PPTase activity. In short, it runs like this: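 Fluorescence-quenching assay with 15 nM Sfp, 5 uM rhodamine-CoA and 12.5 uM BHQ-2-labelled ybbR peptide in pH 7.6 Hepes/MgCl2 buffer. Enzyme was pre-incubated with compound for 15 min at room temperature. Rate was taken from the 30-min fluorescence change (525/598 nm).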
For orientation: Quantitative high-throughput screening tests each substance at several concentrations.
For `COC(=O)c1ccc(COc2ccc(/C=C/C(=O)c3ccc(OC)c(CSCC(=O)O)c3)cc2OC)cc1`, the largest response in the series, negative = inhibition is -20.4%.

On to `O=C(CSCC(=O)Nc1cccc([N+](=O)[O-])c1)Nc1ccccc1`, for which the largest response in the series, negative = inhibition is 7.95%.

On to `NC(=O)c1c(Nc2nc3c(F)cccc3s2)sc2c1CCCC2`, for which the Potency is 44.7 µM (active). On the same count and under the same terms, for `CCOC(=O)Cc1csc(NC(=O)CSc2nc(C)cc(=O)[nH]2)n1` the value was 17.8 µM (active). On to `S=c1[nH]nc(NCCc2ccccc2)s1`, for which the Potency was 22.4 µM (active).

Consider `N#Cc1c(N2CCCCC2)nc(N)c2c(N)nc(SCC(=O)O)cc12`, for which the Potency was 8.91 µM (active). Consider `COc1cccc(OCc2nnc3n2N=C(c2ccccc2)C(CC(=O)O)S3)c1` (centres undefined), for which the largest response in the series, negative = inhibition was 13.2%. On to `COc1ccc(C2/C(=C(/O)c3ccccc3)C(=O)C(=O)N2c2ncccn2)cc1OC` (centres undefined), for which the largest response in the series, negative = inhibition was -2.32%. Consider `CCOc1cc(/C=N/NC(=O)c2cc(-c3ccccc3)nc3ccccc23)ccc1O`, for which the largest response in the series, negative = inhibition is 10.1%.

Take `CC(C)(C)C(=O)OCc1nc(-c2ccc(O)c(O)c2)cs1`: the Potency was 56.2 µM (active). As for `Cc1ccc(NC(=O)C2CCCN2S(=O)(=O)c2cccc3cccnc23)c(C)c1` (centres undefined), the largest response in the series, negative = inhibition is 10.9%. Regarding `COc1ccc2c(CC(=O)N3CCc4cc(OC)c(OC)cc4C3)coc2c1`, the largest response in the series, negative = inhibition was 1%.

Regarding `O=C1Nc2ccccc2C12Nc1ccccc1S2` (centres undefined), the Potency was 20 µM (active).

As for `Cc1ccc(C2CC(=O)NC(SCC(=O)OCc3ccccc3)=C2C#N)o1` (centres undefined), the largest response in the series, negative = inhibition is -27.5%. In the case of `CCC1OC(c2ccc([N+](=O)[O-])cc2)=Nc2ccccc21` (centres undefined), the largest response in the series, negative = inhibition was -5.21%. Take `CCN(CC)C(=O)COc1coc(CN2CCN(Cc3ccccc3)CC2)cc1=O`: the largest response in the series, negative = inhibition is 12.6%.

In the case of `CCCCCCCCCCOC(=O)Cn1c(COc2cccc(OC)c2)[n+](C)c2ccccc21`, the Potency was 44.7 µM (active). As to `NC(=S)c1ccc(C(N)=S)o1`, the Potency is 56.2 µM (active). Consider `CN(C)c1cc(N)c2ccccc2n1` (tested in a mixture with another compound), for which the Potency is 56.2 µM (active). Turning to `CC(C)CCN(C(=O)c1csnn1)C(C(=O)NC1CCCC1)c1ccccc1` (centres undefined), the largest response in the series, negative = inhibition is 13.6%. For the molecule `COc1ccc(CNC(=O)c2nnn(CC(=O)Nc3cc(C)cc(C)c3)c2N)cc1`, the largest response in the series, negative = inhibition was -8.71%. As to `FC(F)Oc1ccc(NC(=S)NCc2ccco2)cc1Cl`, the largest response in the series, negative = inhibition is -3.21%. Regarding `COc1cccc(NC(=S)NCc2ccco2)c1`, the largest response in the series, negative = inhibition was 16.1%. Still for that read-out and setting: for `Cc1cc(C)c2oc(C(=O)Nc3ccc(S(=O)(=O)Nc4nccc(C)n4)cc3)cc(=O)c2c1` the value was 13.2%; for `COc1ccc(C2/C=C\CN(C(=O)c3ccc(C)cc3)C(Cc3ccccc3)C(=O)N2Cc2ccc(F)cc2)cc1` (centres undefined), -6.91%; for `c1ccc(Nc2n[nH]nc2-c2ccccc2)cc1`, 1.39%. In the case of `Cc1cc(C)c2nc(N(CCN(C)C)C(=O)/C=C/c3cccs3)sc2c1`, the Potency was 89.1 µM (active). Turning to `OC(CNCC1CCCO1)Cn1c2ccc(Br)cc2c2cc(Br)ccc21` (centres undefined), the Potency is 22.4 µM (active).

With `CCC(C)NCC(=O)Nc1ccc([N+](=O)[O-])cc1C(=O)Nc1ccccc1F` (centres undefined), the largest response in the series, negative = inhibition was 8.61%. On to `Cc1ccc(C(=O)Oc2ccc(C(=S)N3CCOCC3)cc2)cc1`, for which the largest response in the series, negative = inhibition is -21.7%.

Regarding `CCC1=Nc2cc(C(=O)NCCN3CCCC3)ccc2Sc2ccc(C)cc21`, the largest response in the series, negative = inhibition is -8.33%. As for `COc1ccc(S(=O)(=O)N2CCC(C(=O)N3CCCC3)CC2)cc1C`, the largest response in the series, negative = inhibition was 9.47%. `CCOc1ccc(C(=O)COC(=O)c2ccc(-n3cnnn3)cc2)cc1`: the largest response in the series, negative = inhibition was 8.76%.

`O=C(NC1CCCCCCC1)c1cccs1`: the largest response in the series, negative = inhibition was -20.5%.

For the molecule `CCOc1cccc(-c2nnc(SCC(=O)NC3CC3)n2C)c1`, the largest response in the series, negative = inhibition is 3.79%. For the molecule `CCc1nc(SCC(=O)NNC(=O)c2ccc(C)cc2)c2ccccc2n1`, the largest response in the series, negative = inhibition is 10%.

With `C=CCc1c(C)nc2cc(-c3ccccc3)[nH]n2c1=O`, the largest response in the series, negative = inhibition is 7.41%. Consider `CCOc1cc2[nH]c(=S)n(CCCN3CCCC3=O)c(=O)c2cc1OCC`, for which the Potency is 56.2 µM (active). For `Cc1cc(=O)oc2c(C)c(OCC(=O)NCCc3ccc(S(N)(=O)=O)cc3)ccc12`, the largest response in the series, negative = inhibition was 11%. Consider `O=C(OCCN=C1NS(=O)(=O)c2ccccc21)c1cccc([N+](=O)[O-])c1`, for which the largest response in the series, negative = inhibition was 0.751%.

As for `COc1ccc(/C=C(/NC(=O)c2ccco2)C(=O)Nc2ccc(C(C)=O)cc2)cc1`, the largest response in the series, negative = inhibition was 0.26%. For the molecule `CCCCCCn1c(SCC(=O)c2ccccc2)nc2c1c(=O)[nH]c(=O)n2C`, the largest response in the series, negative = inhibition was -15.2%. Turning to `Cn1c(SCC(=O)Nc2ccc(Br)cc2F)nnc1-c1ccco1`, the largest response in the series, negative = inhibition was 1.27%. In the case of `COc1ccc(/C=C/c2noc(-c3ccccc3OC(C)=O)n2)cc1`, the largest response in the series, negative = inhibition is -16%. On the same count and under the same terms, for `O=S(=O)(NCc1ccccc1)c1ccc(S(=O)(=O)N2CCCC2)cc1` the value was -13.6%. For `O=C(COC(=O)Cc1ccc(F)cc1)Nc1cc(S(=O)(=O)N2CCOCC2)ccc1N1CCCC1`, the largest response in the series, negative = inhibition was 11.4%. `O=C(CCC1CCCN(C(=O)c2ccc(F)c(F)c2)C1)N1CCN(c2ccccn2)CC1` (centres undefined): the largest response in the series, negative = inhibition is 7.09%. With `CC1(C)SC2c3ccccc3C(=O)N2[C@@H]1C(=O)NCc1ccco1` (some centres undefined), the largest response in the series, negative = inhibition is -10.3%.

`Cc1ccc(/C([O-])=C(/C(=S)NCc2ccco2)[n+]2ccccc2)cc1[N+](=O)[O-]`: the Potency was 25.1 µM (active).

Take `COC(=O)c1ccc(/C=N\n2c(C)nnc2C)cc1`: the largest response in the series, negative = inhibition is 13.8%. Still for that read-out and setting: next, `C#CC(C)(C)NC(=O)c1cnc(-c2ccccc2)nc1-c1ccccc1`: 8.13%; `COC(=O)N/N=C/c1ccc(-c2ccc(Cl)c(Cl)c2)o1`: -3.69%. Turning to `COc1ccc2[nH]c(C(=O)N3CCN(C)CC3)c(C)c2c1`, the largest response in the series, negative = inhibition was 10.8%. For `Cc1ccc(-c2c3c(=O)n(C)c(=O)n(C)c3cn2-n2cnnc2)cc1`, the largest response in the series, negative = inhibition is 12.6%. Take `COc1ccc(Cc2nc(-c3ccccn3)no2)cc1OC`: the Potency is 79.4 µM (active).

For the molecule `CN1CCN(Cc2c(C(=O)N3CCc4ccccc4C3)nc3ccc(Cl)cn23)CC1`, the largest response in the series, negative = inhibition is -5.24%. For `COc1cccc(NC(=O)c2nn(C34CC5CC(CC(C5)C3)C4)cc2[N+](=O)[O-])c1`, the largest response in the series, negative = inhibition was 11.6%. Take `Cc1ccc(-c2nn(-c3cccc(F)c3)cc2CNCCc2ccncc2)o1`: the largest response in the series, negative = inhibition was -5%. On to `CCCCNc1nc(C)nc2c1nc(-c1ccccc1)n2CCCCN(CC)CC`, for which the largest response in the series, negative = inhibition is 23.3%. On the same count and under the same terms, for `CC(=O)Oc1cccc(C(=O)Nc2ccccc2NC(=O)c2cccc(OC(C)=O)c2)c1` the value was 11.7%; for `Cc1ccc(NC(=O)Nc2cccnc2)cc1`, 2.48%. With `CCOC(=O)C1CCCN(S(=O)(=O)c2ccc(-n3cnnn3)c(C)c2)C1` (centres undefined), the largest response in the series, negative = inhibition was 13.1%. On the same count and under the same terms, next, `S=c1[nH]nc(-c2cccnc2)n1/N=C/C(Cl)=C\c1ccccc1`: -12.9%; `CCc1c(C)nc(N)n2c(SCC(=O)NC3CCCCC3)nnc12`: 11.3%; `Cc1cc(OCc2ccc(C(=O)Nc3ccc(C(=O)O)cc3)o2)ccc1Cl`: 0.726%. In the case of `O=C1C=C(c2ccc(Cl)cc2)C(=O)N1Nc1ccccc1`, the Potency is 10 µM (active). Take `COc1cccc(/C=C2\C=C(c3ccc(C)cc3)OC2=O)c1OC(C)=O`: the largest response in the series, negative = inhibition is -6.33%. For the molecule `CCN1CCN(c2sc(S(C)(=O)=O)nc2S(=O)(=O)c2ccc(Cl)cc2)CC1`, the largest response in the series, negative = inhibition was 14.2%. With `C/C=C/C=N/NC(=O)c1ccncc1`, the largest response in the series, negative = inhibition is -22.5%. For the molecule `Cc1ccc2nc(N(CCN(C)C)C(=O)C3=COCCO3)sc2c1`, the largest response in the series, negative = inhibition is 5.53%.

As to `CCN(CC)CCCNC(=O)COc1ccc2oc3c(c2c1)CCCC3`, the largest response in the series, negative = inhibition was 3.63%. `CC(Sc1nnc2c(n1)C1CCC2(C)C1(C)C)C(=O)Nc1ccccc1` (centres undefined): the largest response in the series, negative = inhibition was 6.3%.

On to `CCOCc1nnc(NC(=O)CCC2CCCCC2)s1`, for which the largest response in the series, negative = inhibition was 18.1%. Take `CCn1c(SCC(=O)Nc2nccs2)nnc1-c1ccncc1`: the largest response in the series, negative = inhibition was 2.26%. Consider `CCNC(=S)Nc1ccc(OC(F)(F)F)cc1`, for which the largest response in the series, negative = inhibition is 14.8%.

As for `CC(C)[C@@H](OCc1ccccc1)[C@H](C)/C=N\OC[C@@H](C)[C@H](OCc1ccccc1)C(C)C`, the largest response in the series, negative = inhibition was 6.88%. Take `COc1ccc(C(=O)Nc2ccccc2C(=O)N2CCN(c3ccccc3)CC2)cc1`: the largest response in the series, negative = inhibition was 5.69%.

For the molecule `CCc1nc2ccc(C(=O)N3CCN(c4cccc(Cl)c4)CC3)cc2nc1CC`, the largest response in the series, negative = inhibition was -10.1%. For `Cc1ccc(C)c(NC(=S)NNC(=S)Nc2ccc(C(C)C)cc2)c1`, the Potency is 4.47 µM (active).

For the molecule `COc1ccccc1N1CCN(S(=O)(=O)CCNC(=O)c2ccc(OC(C)C)cc2)CC1`, the largest response in the series, negative = inhibition was 3.56%. For the molecule `O=C(Nc1cccnc1)c1cc(Cl)ccc1Cl`, the largest response in the series, negative = inhibition is 16.1%. For `CCOC(=O)COn1c(=O)c(-c2ccc(OCC)cc2)[n+]([O-])c2ccccc21`, the largest response in the series, negative = inhibition is 1.13%. With `CCOc1ccccc1NS(=O)(=O)c1c[nH]c(C(=O)OC)c1`, the largest response in the series, negative = inhibition is 4.59%. Turning to `CC1(C)CC(CC(=O)O)C(=O)O1` (centres undefined), the largest response in the series, negative = inhibition was -8.59%. For `CC(=O)c1ccc(N2CCN(CC(O)c3ccccc3)CC2)cc1` (centres undefined), the largest response in the series, negative = inhibition is 16.5%. As to `N#CCC(=O)NC1CCC(CC2CCC(NC(=O)CC#N)CC2)CC1` (centres undefined), the largest response in the series, negative = inhibition was -5.45%. On to `C[n+]1ccc(/C=C/c2c[nH]c3ccccc23)cc1`, for which the Potency is 56.2 µM (active). Turning to `O=C(NCc1ccc2c(c1)OCO2)C(=O)NCC1OCCN1S(=O)(=O)c1ccc(F)cc1` (centres undefined), the largest response in the series, negative = inhibition is 4.15%. As to `COc1ccc(OC)c(Nc2nc(-c3ccc(O)c(O)c3)cs2)c1`, the largest response in the series, negative = inhibition was -45.7%. Regarding `CCN(CC(=O)Nc1ccc(Cl)c(S(=O)(=O)N(C)C)c1)Cc1nc2ccccc2c(=O)[nH]1`, the largest response in the series, negative = inhibition was -31.5%. For the molecule `COc1cc(CN2CCCN(C)CC2)c([N+](=O)[O-])cc1OC`, the largest response in the series, negative = inhibition was 5.29%. For the molecule `COc1ccccc1NC(=O)CSc1nc2sc(C)c(C)c2c(=O)n1Cc1ccco1`, the Potency is 20 µM (active). As for `CCN(CC)c1ccc(/C=N/Nc2nc(C)cc(=O)[nH]2)cc1`, the largest response in the series, negative = inhibition is -16.8%. In the case of `O=C(c1n[nH]c2c1CCC2)N1CCCC(Nc2cccc(F)c2)C1` (centres undefined), the largest response in the series, negative = inhibition is 4.84%.
